Data from PubChem BioAssay.
Activity calls are given as the source filed them. Unless noted, how the calls were made is not given here.

What was measured:
[1] = test system: Wnt5a (protein binding on small-molecule microarray); assay: Wnt5a binders on small-molecule microarray, primary screen, biophysical, 635/667 nm fluorescence (AID 1142); details: 635 nm fluorescence, higher = more signal;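 further: fluorescence read at 667 nm with signal to noise per printed feature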
[2] = cell viability in Huh7 cells, primary screen, cytotoxicity control for HCV replication inhibitor project, CellTiter-Glo luminescence, basal, 48 h (AID 1143); details: Huh7 HCV replicon, higher = more signal, called active from +8 up or from −8 down;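 further: Huh7 hepatoma cells carrying a hepatitis C replication reporter with no stimulus; test concentration not given here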
[3] = P. aeruginosa biofilm formation inhibitors, primary screen, PAO1 strain, BacTiter-Glo luminescence, LB-PBS (AID 1144); details: 12 h, higher = more signal
[4] = CREB reporter modulators without forskolin, primary screen, cell-based, PC12, CRE-LacZ reporter, unstimulated (AID 1145); details: no forskolin, luminescence, 4.5 h, higher = more signal, called active from +8 up or from −8 down
[5] = CREB reporter modulators under forskolin, primary screen, cell-based, PC12, CRE-LacZ reporter, forskolin-stimulated (AID 1146); details: luminescence, 4.5 h, higher = more signal, called active from +8 up or from −8 down;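 further: PC12 cells with 6xCRE LacZ reporter stimulated by forskolin 10 µM; beta-galactosidase reporter signal reflecting CREB driven transcription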
[6] = target: Streptavidin (Streptomyces avidinii) (UniProt P22629); assay: streptavidin binders on small-molecule microarray, primary screen, artefact control for SMM compound annotation, biophysical, 635/667 nm fluorescence (AID 1147); details: streptavidin binding, higher = more signal;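 further: signal reflects streptavidin binding to arrayed compounds as a control protein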
[7] = small-molecule binders of probe aInhba, primary screen, biochemical, small-molecule microarray, 635/667 nm fluorescence (AID 1148); details: higher = more signal;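 further: score merges 667nm spot fluorescence with signal-to-noise for antibody binding to printed compounds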
[8] = target: Torsin-1A (Homo sapiens) (UniProt O14656); assay: torsin A binders from cell lysate, primary screen, small-molecule microarray, wild-type, 635/667 nm (AID 1149); details: COS7 hTOR1A-WT lysate, 635 nm fluorescence, higher = more signal
[9] = target: Torsin-1A (Homo sapiens) (UniProt O14656); assay: small-molecule binders of mutant TOR1A in lysate, primary screen, cell lysate, small-molecule microarray, COS7 lysate, 635/667 nm fluorescence (AID 1150); details: COS7 hTOR1A mutant lysate, 635 nm fluorescence, higher = more signal;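 further: score pools 667 nm emission and signal to noise measuring lysate protein binding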
[10] = test system: Sonic hedgehog protein (Shh); assay: small-molecule binders of Shh protein, primary screen, biochemical, small-molecule microarray, 635/667 nm fluorescence (AID 1151); details: small-molecule microarray binding, 635 nm fluorescence; higher = more signal;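 further: Shh protein binding to compounds spotted on small-molecule microarray slides; score combines spot fluorescence intensity with signal-to-noise across triplicate slides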
[11] = E. coli DRC41 culture turbidity changes, primary screen, E. coli filamentation inducer project, strain DRC41, OD650, 48 h (AID 1152);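 further: E. coli MC1000 strain DRC41 lacking acrAB efflux pump and sulA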; details: E. coli DRC41 (acrAB sulA), higher = more signal, called active from +8 up or from −8 down
[12] = small-molecule binders of probe aLefty1, primary screen, biochemical, small-molecule microarray, 635/667 nm fluorescence (AID 1153); details: higher = more signal;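 further: score merges spot fluorescence with signal-to-noise ratio from the scanned slide images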
[13] = PSAC antagonists in infected red cells, primary screen, cell-based, P. falciparum Indochina, OD700, 1 h (AID 1154); details: P. falciparum Indochina infected RBC osmotic lysis, higher = more signal, called active from +8 up or from −8 down
[14] = PSAC antagonists in infected red cells, primary screen, cell-based, P. falciparum Indochina, OD700, 2 h (AID 1155);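 further: lysis reports solute entry through the parasite surface anion channel PSAC; channel blockers reduce lysis of infected cells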; details: P. falciparum Indochina infected erythrocytes, osmotic lysis OD700; higher = more signal, called active from +8 up or from −8 down
[15] = osmotic lysis modulators in infected erythrocytes, primary screen, PSAC antagonist project, cell-based, P. falciparum Indochina, OD700, 3 h (AID 1156); details: higher = more signal, called active from +8 up or from −8 down
[16] = PSAC antagonists in infected red cells, primary screen, cell-based, P. falciparum Indochina, OD700, 18 h (AID 1157); details: P. falciparum Indochina infected erythrocytes, osmotic lysis OD700, 18 h; higher = more signal, called active from +8 up or from −8 down
[17] = modulators of S6 phosphorylation in cells, primary screen, cell-based, A549, cytoblot, luminescence, serum-stimulated (AID 1158); details: A549 phospho-S6 cytoblot, 5 h, higher = more signal;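 further: serum-stimulated A549 lung adenocarcinoma cells; signal is phosphorylated S6 detected by cytoblot immunostaining with HRP secondary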
[18] = target: NADPH oxidase 2 (Homo sapiens) (UniProt P04839); assay: NOX2-dependent H2O2 signal modulators, primary screen, NOX inhibitor project, cell-based, HEK293-NOX2, PMA-stimulated, Amplex Red fluorescence (AID 1159); details: 45 min, higher = more signal, called active from +8 up or from −8 down; further: test concentration not given here
[19] = target: NADPH oxidase 4 (Homo sapiens) (UniProt Q9NPH5); assay: NOX4-dependent H2O2 signal modulators, primary screen, NOX inhibitor project, cell-based, HEK293-NOX4, tetracycline-induced, Amplex Red fluorescence (AID 1160); details: 45 min, higher = more signal, called active from +8 up or from −8 down
[20] = target: NADPH oxidase 5 (Homo sapiens) (UniProt Q96PH1); assay: NOX5-dependent H2O2 signal modulators, primary screen, NOX inhibitor project, cell-based, HEK293-NOX5, Amplex Red fluorescence (AID 1161); details: HEK293-NOX5, ionomycin, 45 min, higher = more signal
Sequence of NADPH oxidase 5 (Homo sapiens) (Q96PH1 whole entry, looked up): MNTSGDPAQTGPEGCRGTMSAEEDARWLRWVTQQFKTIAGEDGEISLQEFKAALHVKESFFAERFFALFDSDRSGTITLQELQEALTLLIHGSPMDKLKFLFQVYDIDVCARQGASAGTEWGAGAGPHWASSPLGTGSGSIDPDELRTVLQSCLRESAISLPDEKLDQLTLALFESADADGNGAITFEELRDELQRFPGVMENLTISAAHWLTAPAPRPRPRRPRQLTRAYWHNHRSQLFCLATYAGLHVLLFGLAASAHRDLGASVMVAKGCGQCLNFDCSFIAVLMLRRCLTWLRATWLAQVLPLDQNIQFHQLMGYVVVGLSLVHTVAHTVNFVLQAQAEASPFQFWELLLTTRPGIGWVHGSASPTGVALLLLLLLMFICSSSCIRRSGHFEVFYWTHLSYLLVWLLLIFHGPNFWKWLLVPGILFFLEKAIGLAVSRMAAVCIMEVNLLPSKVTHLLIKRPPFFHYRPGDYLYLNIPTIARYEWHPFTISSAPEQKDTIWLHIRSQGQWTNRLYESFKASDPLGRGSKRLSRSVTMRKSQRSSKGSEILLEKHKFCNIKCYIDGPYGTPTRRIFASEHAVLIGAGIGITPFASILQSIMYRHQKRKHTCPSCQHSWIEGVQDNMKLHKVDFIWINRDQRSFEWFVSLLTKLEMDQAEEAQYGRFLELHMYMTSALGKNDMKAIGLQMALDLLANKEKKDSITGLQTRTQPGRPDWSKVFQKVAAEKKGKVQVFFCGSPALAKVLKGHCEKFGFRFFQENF

Sequence of Torsin-1A (Homo sapiens) (O14656 whole entry, looked up): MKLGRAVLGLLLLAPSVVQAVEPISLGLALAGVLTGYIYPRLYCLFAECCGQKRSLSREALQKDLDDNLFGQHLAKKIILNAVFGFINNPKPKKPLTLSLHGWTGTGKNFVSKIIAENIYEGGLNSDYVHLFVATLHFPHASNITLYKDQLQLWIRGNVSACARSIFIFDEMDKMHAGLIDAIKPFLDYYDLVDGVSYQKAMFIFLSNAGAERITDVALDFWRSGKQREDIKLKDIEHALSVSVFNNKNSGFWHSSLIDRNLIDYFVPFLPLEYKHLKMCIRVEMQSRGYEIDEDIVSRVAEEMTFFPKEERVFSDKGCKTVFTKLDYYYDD
Sequence of NADPH oxidase 2 (Homo sapiens) (P04839 whole entry, looked up): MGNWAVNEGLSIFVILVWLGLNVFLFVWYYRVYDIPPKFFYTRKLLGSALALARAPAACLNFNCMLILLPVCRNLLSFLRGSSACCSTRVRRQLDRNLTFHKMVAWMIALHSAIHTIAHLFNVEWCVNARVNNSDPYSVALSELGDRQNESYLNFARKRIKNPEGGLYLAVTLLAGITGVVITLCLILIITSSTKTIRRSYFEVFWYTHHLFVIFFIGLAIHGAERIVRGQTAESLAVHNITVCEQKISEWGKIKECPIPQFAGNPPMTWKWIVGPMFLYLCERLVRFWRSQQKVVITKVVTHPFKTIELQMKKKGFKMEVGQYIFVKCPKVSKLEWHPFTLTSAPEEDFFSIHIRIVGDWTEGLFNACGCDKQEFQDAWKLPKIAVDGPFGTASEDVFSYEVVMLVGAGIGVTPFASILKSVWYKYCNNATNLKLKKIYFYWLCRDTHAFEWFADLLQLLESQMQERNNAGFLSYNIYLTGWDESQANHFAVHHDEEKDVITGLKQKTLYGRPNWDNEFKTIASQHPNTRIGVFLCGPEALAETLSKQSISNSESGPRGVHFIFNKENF
Sequence of Streptavidin (Streptomyces avidinii) (P22629 whole entry, looked up): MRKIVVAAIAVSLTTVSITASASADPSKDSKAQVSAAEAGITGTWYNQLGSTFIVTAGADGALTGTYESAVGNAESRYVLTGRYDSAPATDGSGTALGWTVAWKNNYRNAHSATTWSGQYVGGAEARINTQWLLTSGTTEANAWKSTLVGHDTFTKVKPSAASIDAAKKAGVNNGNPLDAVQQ
Sequence of NADPH oxidase 4 (Homo sapiens) (Q9NPH5 whole entry, looked up): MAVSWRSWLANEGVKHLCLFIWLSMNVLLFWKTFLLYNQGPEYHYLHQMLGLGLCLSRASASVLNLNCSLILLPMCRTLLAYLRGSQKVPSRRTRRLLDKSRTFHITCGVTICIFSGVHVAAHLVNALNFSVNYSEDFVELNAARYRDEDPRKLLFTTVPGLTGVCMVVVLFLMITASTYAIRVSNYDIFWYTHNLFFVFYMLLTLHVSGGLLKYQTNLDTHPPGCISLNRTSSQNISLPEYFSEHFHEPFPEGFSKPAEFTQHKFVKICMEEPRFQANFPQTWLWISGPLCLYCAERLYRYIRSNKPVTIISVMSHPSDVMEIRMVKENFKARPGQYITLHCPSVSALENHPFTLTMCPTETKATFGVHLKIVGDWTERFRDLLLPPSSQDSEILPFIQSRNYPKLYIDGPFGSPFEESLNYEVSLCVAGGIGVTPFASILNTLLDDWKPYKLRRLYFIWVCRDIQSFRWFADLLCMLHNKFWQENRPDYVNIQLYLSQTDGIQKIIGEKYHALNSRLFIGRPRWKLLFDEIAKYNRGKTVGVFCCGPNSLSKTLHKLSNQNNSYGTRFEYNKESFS

SMILES | composite z-score [1] | z-score [2] | z-score [3] | z-score [4] | z-score [5] | composite z-score [6] | composite z-score [7] | composite z-score [8] | composite z-score [9] | composite z-score [10] | z-score [11] | composite z-score [12] | z-score [13] | z-score [14] | z-score [15] | z-score [16] | z-score [17] | z-score [18] | z-score [19] | z-score [20]
C=CC[C@H](OC(=O)Nc1ccc(SC)cc1)c1ccc(O)c2ccccc12 | 0.336 | -6.78 (inactive) | -0.921 (inactive) | 4.1 (inactive) | 3.2 (inactive) | 1.61 | -0.101 | 0.557 | 0.465 | 1.76 | -1.2 (inactive) | 0.27 | 29.5 (active) | 16.8 (active) | 2.22 (inactive) | 1.63 (inactive) | 0.76 | -5.83 (inactive) | -1.41 (inactive) | -0.0589
COC(=O)[C@@]1(Cc2ccc(OC)cc2)[C@H]2c3cc(C(=O)N(C)C)n(Cc4ccc(OC(F)(F)F)cc4)c3C[C@H]2CN1C(=O)c1ccccc1 | -0.223 | -2.6 (inactive) | 0.043 (inactive) | 4.4 (inactive) | 74 (active) | 0.539 | 0.185 | -0.178 | 0.555 | -0.955 | -1.81 (inactive) | 0.407 | 0.404 (inactive) | 0.542 (inactive) | 0.219 (inactive) | 0.569 (inactive) | -1.19 | 0.262 (inactive) | -0.787 (inactive) | -0.499
C=CCNC(=O)[C@@H]1[C@H]2C(=O)O[C@H](c3ccccc3)[C@H](c3ccccc3)N2[C@H](c2ccc(OCCO)cc2)[C@@]12C(=O)N(C(=O)OCCOC)c1ccc(C#Cc3ccc(OC)cc3)cc12 | 0.0609 | -2.81 (inactive) | 0.543 (inactive) | 0.476 (inactive) | -0.222 (inactive) | 0.613 | 0.0497 | 0.105 | -0.0165 | 1.88 | -0.0604 (inactive) | 0.302 | 3.58 (inactive) | 1.28 (inactive) | 0.0207 (inactive) | 0.776 (inactive) | -0.492 | 1.78 (inactive) | 0.437 (inactive) | 0.986
COC(=O)[C@@]1(Cc2ccc(OC)cc2)[C@H]2c3cc(C(=O)N4CCCC4)n(CCc4c[nH]c5ccc(OC)cc45)c3C[C@H]2CN1C(=O)c1ccccc1 | 0.411 | -3.16 (inactive) | 0.717 (inactive) | 0.201 (inactive) | -0.715 (inactive) | 1.5 | 0.35 | -0.0701 | 0.327 | -0.565 | -1.61 (inactive) | 0.894 | 4.25 (inactive) | 0.71 (inactive) | 1.42 (inactive) | 1.57 (inactive) | 0.0592 | 0.547 (inactive) | 1.14 (inactive) | 1.38
CC(C)C[C@@H]1NC(=O)[C@@H]2C[C@H](C(=O)NCCCCCCN)[C@H](c3cccc(OCCO)c3)N2C1=O | 0.0254 | -0.214 (inactive) | -1.74 (inactive) | -0.675 (inactive) | 0.348 (inactive) | 0.919 | 0.747 | 0.255 | 1.73 | 2 | 0.831 (inactive) | 0.393 | 3.69 (inactive) | 0.73 (inactive) | 3.36 (inactive) | 0.227 (inactive) | -0.256 | 2.24 (inactive) | 1.36 (inactive) | 1.99
C=CCN1Cc2ccccc2[C@@H]2OC(c3ccc(OCCCO)cc3)=N[C@]2(CC=C)C1=O | 0.518 | -2.51 (inactive) | 0.0166 (inactive) | 0.236 (inactive) | -0.377 (inactive) | 0.579 | 0.462 | 0.918 | 0.966 | 1.81 | 0.408 (inactive) | 1.49 | 22.5 (active) | 7.24 (inactive) | 5.55 (inactive) | 1.33 (inactive) | -0.218 | -1.98 (inactive) | 0.452 (inactive) | 1.03
CC(C)[Si](C#C[Si](C(C)C)(C(C)C)C(C)C)(O[C@H](c1ccccc1)c1cn(Cc2ccccc2)nn1)C(C)C | -0.0366 | -0.071 (inactive) | -1.32 (inactive) | -0.752 (inactive) | -0.166 (inactive) | 0.652 | -0.016 | 0.412 | 0.107 | 0.558 | 1.25 (inactive) | 0.0997 | 0.62 (inactive) | 0.267 (inactive) | -0.351 (inactive) | 0.136 (inactive) | -0.25 | -0.734 (inactive) | -1.17 (inactive) | -0.932
C=CCOC(=O)[C@@]1(Cc2ccccc2)C[C@H]2CO[C@H](c3ccc(OC)cc3)N2C1=O | -0.0728 | -1.08 (inactive) | 0.572 (inactive) | 2.72 (inactive) | 0.892 (inactive) | 0.911 | -0.0719 | 0.91 | 0.456 | 0.235 | -0.0282 (inactive) | -0.338 | 1.36 (inactive) | 0.522 (inactive) | -0.256 (inactive) | 0.0894 (inactive) | -0.673 | 0.826 (inactive) | -0.213 (inactive) | -1.93
